Laboratory results taken from PubChem BioAssay AID2540 (Sanford-Burnham Center for Chemical Genomics, 2010).
Among all 330,000 compounds or so, about 4,100 (1.2%) were called active. This is one part of a sample in which actives are shown more often than they occur. A number with no mark means an inactive call. No stated cut-off is given here; in the data, active means inhibition above about 50%; inactive means the rest.

What follows are compounds tested against Sentrin-specific protease 8 (Homo sapiens) (UniProt Q96LD8) (assay: SENP8 protease inhibitors, primary screen, biochemical, luminescence (AID 2540)). Settings: purified SENP8, Z-RLRGG-aminoluciferin cleavage, at 10 µM, active compounds read high.
Sequence of Sentrin-specific protease 8 (Homo sapiens) (Q96LD8 whole entry, looked up): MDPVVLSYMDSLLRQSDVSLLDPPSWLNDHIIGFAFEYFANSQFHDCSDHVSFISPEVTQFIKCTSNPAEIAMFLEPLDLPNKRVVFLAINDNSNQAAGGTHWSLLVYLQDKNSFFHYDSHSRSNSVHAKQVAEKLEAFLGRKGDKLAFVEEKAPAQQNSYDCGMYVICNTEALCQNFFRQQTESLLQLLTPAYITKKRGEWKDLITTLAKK
`CCN(CC)CCNc1nc(-c2ccc(OC(F)F)cc2)c(C)s1` showed an inhibition of -5.12%. `COc1cc(C(=O)OCc2ccc([N+](=O)[O-])cc2)cc(OC)c1OC` was tested, and the inhibition was 15.6%. With `Cc1cccc(NC(=O)c2ccc3ccccc3n2)n1` the inhibition was 61.5% (active). `Cc1cccc(Nc2ccccc2C(=O)NCc2ccco2)c1C` showed an inhibition of -4.58%. `CN(C(=O)CSc1nncc2ccccc12)C1CCCCC1` gave an inhibition of -9.8%. With `CCC(C)c1ccc(NC(=S)N2CCCC2)cc1` (configuration not stated) the inhibition was -3.49%. In the case of `CC(=O)N1CCN(C(=O)C2(NC(=O)Nc3ccc(C)cc3)CCCCC2)CC1`, the inhibition is reported as 5.59%. `Cc1ccsc1C(=O)NC1CCCCC1C` (configuration not stated) gave an inhibition of -2.42%. `O=C(O)Cc1ccc(NC(=O)Nc2cccc3ccccc23)cc1` showed an inhibition of -11%. `O=C(Nc1ccccc1C(=O)N1CCOCC1)c1ccc(CSc2ccccc2)cc1` gave an inhibition of -3.32%. `Cc1cc(N/C=C\C(=O)c2ccc(Cl)c(Cl)c2)no1` was tested, and the inhibition was -16.9%. In the case of `COc1ccc(CCNc2cc(N3CCN(C(=O)c4ccccc4OC)CC3)ccc2[N+](=O)[O-])cc1OC`, the inhibition is reported as -3.35%. For `O=C(O)c1ccc(N=NN2CCOCC2)cc1`, the inhibition was 1.65%. `O=C1/C(=C/c2cccs2)CCc2ccccc21` was tested, and the inhibition was 96.5% (active). Compound `Cc1ccc(/C=N/NC(=S)Nc2cccc(S(=O)(=O)N(C)C)c2)o1` has an inhibition of 1.79%. Work on `O=C(NN1C(=O)C2C3C=CC(O3)C2C1=O)c1ccccc1` (configuration not stated) yielded an inhibition of -0.512%. `COc1ccc(/C=C2\SC(=S)N(CC(=O)NNC(=O)c3ccncc3)C2=O)cc1` gave an inhibition of -3.25%. `Cc1cccc(NS(=O)(=O)c2cccc(C(=O)NNC(=O)c3ccccc3O)c2)c1` was tested, and the inhibition was 50.1% (active). For `COC(=O)CSc1ncnc2c1cnn2-c1ccc(C)cc1C`, the inhibition was 6.59%. `N#CC1=C(N)C(C#N)(C#N)[C@H](c2ccsc2)[C@H]2COCC=C12` was tested, and the inhibition was -3.51%. With `O=c1c2ccccc2ncn1/N=C/c1ccccc1` the inhibition was 80.9% (active). Work on `CC(=O)c1cnn(-c2cc(Oc3ccc(F)cc3)ncn2)c1C` yielded an inhibition of 9.6%.
